# Records with an inconclusive call do not appear. Values without a mark were called inactive. The source made the active and inactive calls. The call rests on the fitted dose curve; in most records, active means well fitted inhibition curve with a large enough effect; inconclusive means small, poorly fitted or top-dose-only effect; inactive means flat fitted curve, though single readings scatter.
# Experiment: CHOP2 Reporter Counterscreen Assay for Inhibitors of Ubiquitin-specific Protease USP2a;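 further: activated enterokinase alone at 50 pM in a cell-free format rather than USP2a or CHOP2; nearly all actives have a fitted effect of over 55% in size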
# Conditions: purified enterokinase, fluorogenic substrate, 485/531 nm; series mostly up to 38.3 µM; activity change, negative = inhibition: at the top concentration
# Method in brief: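 Fluorescence (485/531 nm) read 10 min after adding 25nM reporter substrate to 50 pM activated EK preincubated 30 min RT with compound; Tris pH 8.0/CaCl2/CHAPS buffer. Data normalized to buffer-alone inhibition; concentration-response curves fitted.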
# On the % scale 0 is the no-effect control and ±100 the full control effect; potency means the concentration at half of the fitted maximal effect.
SMILES,Potency,"activity change, negative = inhibition [%]"
CCc1ccccc1OCC(=O)Nc1ccc(N2CCCC2)cc1C,10 µM (active),–
C#CCOCCOCCOCCNc1nc(N2CCN(C(=O)CCCCCCCCCCNC(=O)Cn3cc(C[C@@H](C)O)nn3)CC2)nc(N2CCN(C(=O)CCCCCCCCCCNC(=O)[C@@H]([C@H](C)CC)n3cc(CCCCCN)nn3)CC2)n1,5.62 µM (active),–
CN(C)c1ccc(-c2ccccc2)nn1,–,2.68
O=C(Nc1cccc(C(F)(F)F)c1)/C(=C\c1ccco1)NC(=O)c1cccs1,–,7.95
COC(=O)c1ccccc1NC(=O)CSc1nc(O)cc(=O)n1C1CCCC1,–,-3.97
CCCCc1ccc(/C=C2/C(=O)ON=C2c2ccccc2)s1,–,-1.37
C[C@](N)(Cc1ccc(O)c(O)c1)C(=O)O,–,-9.19
C=CCn1c(NCc2cc(C)ccc2O)nc2ccccc21,–,2.52
N#Cc1c(SCC(=O)Nc2nc3ccccc3s2)sc2c(O)cc(=O)[nH]c12,10 µM (active),–
COc1ccc(C2CC(=O)N3CN(c4ccccc4F)CSC3=C2C#N)cc1OC (stereo not given),–,-1.25
OCCN(Cc1ccccc1)c1ncnc2sccc12,–,2.84
COC(=O)C1CCN(C(=O)c2cc(-c3ccco3)nc3ccccc23)CC1,3.98 µM (active),–
CCOC(=O)N1CCC(NC(=O)c2ccc(OC)c(CN3CC(=O)N4CCCC4C3=O)c2)CC1 (stereo not given),–,0.139
CCCCOC1(c2ccccc2)NC(=S)NN=C1c1ccccc1 (stereo not given),–,-0.372
CC1CCCCC1NC(=O)CSCC(=O)O (stereo not given),–,4.32
Cc1cc(/C=C2\C(=N)N3N=C(c4ccco4)SC3=NC2=O)c(C)n1Cc1ccccc1,7.08 µM (active),–
N=C1/C(=C\c2ccc(-c3cccc(Cl)c3)o2)C(=O)N=C2SC=C(c3ccccc3)N12,–,-29.9
Cc1c(NC(=O)c2ccc(COc3ccc4ccccc4c3)o2)c(=O)n(-c2ccccc2)n1C,–,-9.92
Cc1nc2ccccc2c2oc(C(=O)NCCN3CCN(C)CC3)cc12,–,-12.2
Cc1c(C(=O)Nc2ccc3c4c(cccc24)CC3)cccc1[N+](=O)[O-],–,-0.0061

SMILES,Potency,"activity change, negative = inhibition [%]"
O=C(O)C1CCN1C1CCCCC1 (stereo not given),–,-1.7
Cc1cc(NC(=O)c2cccc(S(=O)(=O)N(C)C)c2)n(-c2ccccn2)n1,–,-1.67
NS(=O)(=O)c1cc(C(=O)NC2CCSc3ccccc32)ccc1Cl (stereo not given),10 µM (active),–
Cc1ccc(NC(=O)CSc2nc(O)cc(=O)n2-c2ccc(C)cc2)cc1,–,-0.867
CCOC(=O)N1CCN(CC(=O)n2c(C)c(C)c3ccccc32)CC1,–,-16.2
CC(C)CC(=O)Nc1cccc(-c2nc3ccccc3o2)c1,–,-0.733
O=C(CN1CCOCC1)Nc1ccc(C2CCCCC2)cc1,–,-0.907
C/C(CC(=O)N1CCCC1)=N\NC(=O)c1cc2ccccc2cc1O,–,-3.58
CC1(C)CC(=O)C2=C(C1)NCN(CCCN1CCOCC1)C2,–,2.72
O=C(/C=C1\NC2(CCCC2)Cc2ccccc21)C(=O)N/N=C/c1ccc(O)c(O)c1,4.47 µM (active),–
CCCc1nc(SCC(N)=O)[nH]c(=O)c1CC,–,0.215
CC1(C)CC(=O)C2=C(C1)Oc1ncn(CCCO)c(=N)c1C2c1ccccc1 (stereo not given),–,-1.64
Cc1ccc(C2=[N+]([O-])C(C)N(O)C2(C)C)o1 (stereo not given),–,-0.491
Cn1c(=O)c2c(nc(CN3CCN(C(=O)c4ccco4)CC3)n2CCCc2ccccc2)n(C)c1=O,–,4.23
CC(C)(C)OC(=O)C[C@H]1C/C=C\C[C@H](CC(=O)N(CCO)Cc2ccccc2)C(=O)NC[C@H](c2ccccc2)OC1=O,–,0.71
CCC(C)NC(=O)CSC1=Nc2ccccc2C2=NC(c3ccccc3)C(=O)N12 (stereo not given),–,4.16
CC(C)(C)NC(=O)C(c1ccco1)N(C(=O)c1ccc(CN2CCOCC2)o1)c1ccccc1 (stereo not given),–,-0.938
CCc1cc2c(=O)c(-n3cnc4ccccc43)coc2cc1O,–,-1.67
Clc1ccc2c(N/N=C/c3ccc(Br)cc3)ccnc2c1,7.94 µM (active),–
Cc1cccc2c1N(CCCOc1ccc(C(C)(C)C)cc1)C(=O)C2=O,–,-1.62

# From PubChem BioAssay AID493169 (National Center for Advancing Translational Sciences (NCATS), 2011)
